Records with an inconclusive call do not appear. Active and inactive are the calls of the source. Unless noted, calls come from the whole dose curve; as a rule, active = well fitted curve in the direction sought with a large enough effect in the repeat runs; inconclusive = weak or mixed curves; inactive = no such curve, though single readings can be large; an effect the other way counts as inactive or inconclusive.
Key:
[1] = A CellTox Green Cytotoxicity Assay to monitor cytotoxicity in HepG2 cells - 0 hour (AID 1224882); note: nearly all actives have a fitted effect of over 35% in size
Procedure, shortened: (§1)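 Continuous culture of HepG2 cells with a membrane-impermeant DNA dye; rising fluorescence marks dead cells. Compound exposure lasted up to 40 h at 37 C, with reads every 8 h from 0 h.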

[2] = A CellTox Green Cytotoxicity Assay to monitor cytotoxicity in HepG2 cells - 32 hour (AID 1224883); note: nearly all actives have a fitted effect of over 50% in size
Procedure, shortened: as §1

[3] = A CellTox Green Cytotoxicity Assay to monitor cytotoxicity in HEK293 cells - 8 hour (AID 1224884); note: nearly all actives have a fitted effect of over 35% in size
Procedure, shortened: (§2)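 Each value comes from one timepoint of a single continuous run in which HEK293 cells with CellTox Green were exposed to compound for up to 40 h at 37 C, dye fluorescence rising with cell death.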

[4] = qHTS RealTime-Glo MT Cell Viability Assay in HepG2 cells - 16 hour (AID 1224885); note: nearly all actives have a fitted effect of over 50% in size
Procedure, shortened: (§3)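 Luminescence read-out: viable HepG2 cells reduce a prosubstrate to a NanoLuc substrate, giving a signal proportional to live cell number. Reads taken at 0, 8, 16, 24, 32 and 40 h of compound exposure at 37 C.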

[5] = qHTS RealTime-Glo MT Cell Viability Assay in HEK293 cells - 24 hour (AID 1224886); note: top concentration of the series differs between compounds; nearly all actives have a fitted effect of over 50% in size
Procedure, shortened: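 Nonlytic real-time viability readout: viable cells convert prosubstrate to NanoLuc substrate, giving luminescence proportional to live cell number. HEK293, 600 cells/well, compound added after 5 h, continuous culture at 37 C.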

[6] = qHTS RealTime-Glo MT Cell Viability Assay in HEK293 cells - 8 hour (AID 1224887); note: top concentration of the series differs between compounds; nearly all actives have a fitted effect of over 50% in size
Procedure, shortened: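 qHTS format; HEK293 cells with NanoLuc/prosubstrate reagent, 37 C/5% CO2 for 5 h pre-dosing; compounds 23 nL in DMSO; luminescence at each time point reflects viable cells.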

[7] = A CellTox Green Cytotoxicity Assay to monitor cytotoxicity in HEK293 cells - 16 hour (AID 1224888); note: nearly all actives have a fitted effect of over 35% in size
Procedure, shortened: as §2

[8] = qHTS RealTime-Glo MT Cell Viability Assay in HepG2 cells - 0 hour (AID 1224889); note: nearly all actives have a fitted effect of over 50% in size
Procedure, shortened: as §3

[9] = A CellTox Green Cytotoxicity Assay to monitor cytotoxicity in HepG2 cells - 8 hour (AID 1224890); note: nearly all actives have a fitted effect of over 45% in size
Procedure, shortened: as §1

[10] = qHTS assay to identify small molecule antagonists of the estrogen receptor alpha (ER-alpha) signaling pathway using the BG1 cell line in the presence of 0.1 nM 17-beta-estradiol - cell viability counter screen (AID 1259241); note: nearly all actives have a fitted effect of over 40% in size
Procedure, shortened: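 Cytotoxicity counter-screen: live-cell protease activity measured by fluorescence (30 min reagent step) in the same wells. Cells were VM7Luc4E2 with endogenous ER-alpha and ERE-driven luciferase, treated 22 hr at 37C alongside 0.1 nM 17beta-estradiol final.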

[11] = qHTS assay to identify small molecule antagonists of the androgen receptor (AR) signaling pathway using the MDA cell line in the presence of 0.5 nM R1881 - cell viability counter screen (AID 1259242); note: nearly all actives have a fitted effect of over 45% in size
Procedure, shortened: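 Fluorescence from CellTiter-Fluor, which reports protease activity of live cells, was read 30 min after reagent addition to MDA-kb2 cells that had been incubated 16 hr with compound and 0.5 nM R1881.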

[12] = molecular target: Androgen receptor (Homo sapiens) (UniProt P10275); test: qHTS assay to identify small molecule antagonists of the androgen receptor (AR) signaling pathway using the MDA cell line in the presence of 0.5 nM R1881 (AID 1259243); note: nearly all actives have a fitted effect of over 50% in size
Sequence of Androgen receptor (Homo sapiens) (P10275 whole entry, looked up): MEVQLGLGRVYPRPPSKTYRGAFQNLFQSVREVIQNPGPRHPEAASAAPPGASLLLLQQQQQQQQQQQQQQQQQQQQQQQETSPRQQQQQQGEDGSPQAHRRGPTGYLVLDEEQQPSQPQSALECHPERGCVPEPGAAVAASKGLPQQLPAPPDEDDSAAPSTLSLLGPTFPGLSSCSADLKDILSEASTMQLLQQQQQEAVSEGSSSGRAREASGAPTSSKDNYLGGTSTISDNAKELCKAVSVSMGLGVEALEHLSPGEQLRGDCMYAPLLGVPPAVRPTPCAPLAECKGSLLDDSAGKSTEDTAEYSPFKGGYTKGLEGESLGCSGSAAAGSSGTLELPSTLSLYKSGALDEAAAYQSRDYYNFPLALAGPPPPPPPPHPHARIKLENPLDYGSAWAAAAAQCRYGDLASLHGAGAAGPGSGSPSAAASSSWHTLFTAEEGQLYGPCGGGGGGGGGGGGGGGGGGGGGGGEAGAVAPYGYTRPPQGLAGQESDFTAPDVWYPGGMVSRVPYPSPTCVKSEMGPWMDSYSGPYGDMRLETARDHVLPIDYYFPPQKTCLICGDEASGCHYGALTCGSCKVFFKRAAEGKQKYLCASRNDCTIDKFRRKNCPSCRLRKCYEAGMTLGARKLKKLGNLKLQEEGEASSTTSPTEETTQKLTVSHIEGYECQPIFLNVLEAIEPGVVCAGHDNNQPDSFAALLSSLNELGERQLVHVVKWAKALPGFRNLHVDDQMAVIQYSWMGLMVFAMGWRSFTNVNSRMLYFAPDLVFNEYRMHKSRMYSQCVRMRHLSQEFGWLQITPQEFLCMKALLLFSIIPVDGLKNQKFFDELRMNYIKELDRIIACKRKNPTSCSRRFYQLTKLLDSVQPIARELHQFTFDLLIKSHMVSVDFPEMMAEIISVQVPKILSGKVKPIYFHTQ
Procedure, shortened: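 Inhibition of R1881 (0.5 nM final) induced reporter signal was measured in human MDA-kb2 cells; note the MMTV promoter also responds to GR. Exposure lasted 16 hr at 37C.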

[13] = molecular target: Estrogen receptor (Homo sapiens) (UniProt P03372); test: qHTS assay to identify small molecule antagonists of the estrogen receptor alpha (ER-alpha) signaling pathway using the BG1 cell line in the presence of 0.1 nM 17-beta-estradiol (AID 1259244); note: nearly all actives have a fitted effect of over 50% in size
Sequence of Estrogen receptor (Homo sapiens) (P03372 whole entry, looked up): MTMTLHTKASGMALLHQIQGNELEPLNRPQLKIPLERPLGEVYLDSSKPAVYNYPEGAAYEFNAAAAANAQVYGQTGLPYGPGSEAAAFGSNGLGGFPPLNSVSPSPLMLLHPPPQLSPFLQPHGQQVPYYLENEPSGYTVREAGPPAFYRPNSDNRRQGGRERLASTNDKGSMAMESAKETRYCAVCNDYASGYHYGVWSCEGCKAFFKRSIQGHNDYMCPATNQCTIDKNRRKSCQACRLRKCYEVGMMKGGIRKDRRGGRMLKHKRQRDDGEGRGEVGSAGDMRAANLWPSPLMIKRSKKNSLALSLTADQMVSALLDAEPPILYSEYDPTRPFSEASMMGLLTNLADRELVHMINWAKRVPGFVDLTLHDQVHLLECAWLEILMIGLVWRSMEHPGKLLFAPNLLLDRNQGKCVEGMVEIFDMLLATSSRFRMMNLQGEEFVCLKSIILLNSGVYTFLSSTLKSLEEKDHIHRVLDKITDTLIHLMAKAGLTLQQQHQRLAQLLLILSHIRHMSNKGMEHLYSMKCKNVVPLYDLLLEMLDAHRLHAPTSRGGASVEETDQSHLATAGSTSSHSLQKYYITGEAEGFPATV
Procedure, shortened: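 Quantitative high-throughput screen in VM7Luc4E2 cells: compound plus 0.1 nM E2 (final), 22 h, 37C, 5% CO2; ONE-Glo added, 30 min room temperature, luminescence measured.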

[14] = qHTS assay to identify small molecule HDAC inhibitors - cell viability counter screen (AID 1259365)
Procedure, shortened: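 CellTiter-Glo luminescence (30 min, room temperature) reported viability after a 2 h compound exposure at 37 C. Cells: wild-type HCT-116, 1,500 per well, seeded the night before.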

[15] = qHTS assay to identify small molecule agonists of the sonic hedgehog signaling (Shh) pathway - cell viability counter screen (AID 1259366); note: nearly all actives have a fitted effect of over 50% in size
Procedure, shortened: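 Cytotoxicity counter screen: CellTiter-Fluor reagent added after 23 h compound exposure, then 1 h at 37C and fluorescence read. Cells were 3T3 Gli1-Luc, seeded 2,000 per well and dosed 4 h post-plating.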

[16] = qHTS assay to identify small molecule antagonists of the sonic hedgehog signaling (Shh) pathway - cell viability counter screen (AID 1259367); note: nearly all actives have a fitted effect of over 55% in size
Procedure, shortened: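 Using CellTiter-Fluor, viability of Gli1-Luc reporter 3T3 cells is read by fluorescence in the wells used for the Shh luciferase assay. Treatment lasts 23 hr with conditioned medium, then reagent 1 hr at 37C.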

[17] = qHTS assay to identify small molecule agonists of the sonic hedgehog signaling (Shh) pathway (AID 1259368; calls by dose curve;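 note: NIH/3T3-derived 3T3Gli1-Luc cells carrying a stable Gli1-driven firefly luciferase reporter; series mostly up to about 92 µM; nearly all actives have a fitted effect of over 15% in size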)
Procedure, shortened: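 Luminescent signal was taken as a measure of Gli1-controlled luciferase expression in stably transfected NIH/3T3-derived cells that had been treated for 24 hr with compounds delivered in DMSO.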

[18] = qHTS assay to identify small molecule antagonists of the sonic hedgehog signaling (Shh) pathway (AID 1259369; calls by dose curve; note: nearly all actives have a fitted effect of over 45% in size)
Procedure, shortened: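 Screening used 3T3Gli1-Luc cells at 2,000 per well, compounds delivered in DMSO, and conditioned medium as agonist stimulus; plates incubated 24hr at 37 C and 5% CO2 before a 30min luciferase step.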

[19] = qHTS assay to identify small molecule HDAC inhibitors (AID 1259364); note: top concentration of the series differs between compounds; nearly all actives have a fitted effect of over 45% in size
Procedure, shortened: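 Endogenous HDAC class I/II activity was measured in wild-type HCT-116 cells by HDAC-Glo luminescence after 2 h compound treatment.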

[20] = qHTS assay to identify small molecule phospholipidosis (PLD) inducers (AID 1259344; active = well fitted curve in the direction sought with a large enough effect; an effect the other way counts as inactive or inconclusive)
Procedure, shortened: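 Fluorescent phospholipid staining (LipidTOX Red) measured by automated microscopy in fixed HepG2 cells after 24 h treatment; nuclei counterstained with Hoechst 33342; amiodarone as reference inducer.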
% is set by controls: 0 for no effect and ±100 for the full control effect.

Clc1sc(Cl)c(Cl)c1Cl
inactive: Potency [1] | Potency [2] | Potency [3] | Potency [4] | Potency [5] | Potency [6] | Potency [7] | Potency [8] | Potency [9] | Potency [10] | Potency [11] | Potency [12] | Potency [13] | Potency [14] | Potency [15] | Potency [16] | Potency [17] | Potency [18]

CC(C)(C)CC(C)(C)c1ccc(Nc2ccc(C(C)(C)CC(C)(C)C)cc2)cc1
inactive: cytotoxicity [1] 0.162% [at 6.97 µM] | cytotoxicity increase [2] 0.939% [at 6.97 µM] | cytotoxicity increase [3] 0.178% [at 6.97 µM] | activity change, negative = cytotoxic [4] 0.171% [at 6.97 µM] | activity change, negative = cytotoxicity [5] 3.98% [at 6.97 µM] | activity change, negative = cytotoxicity [6] -20.4% [at 6.97 µM] | activity change [7] 5.08% [at 6.97 µM, active compounds read high] | activity change, negative = cytotoxicity [8] 1.23% [at 6.97 µM] | cytotoxicity increase [9] 1.07% [at 6.97 µM] | activity change, negative = cytotoxicity [10] 4% [at 8.39 µM] | viability change, negative = cytotoxic [11] 0.0791% [at 8.39 µM] | activity change, negative = inhibition [13] -17.9% [at 8.39 µM] | activity change, negative = inhibition [19] -1.65% [at 8.39 µM] | activity change, negative = cytotoxicity [14] 2.64% [at 8.39 µM] | viability change, negative = cytotoxic [15] 3.57% [at 8.39 µM] | activity change [17] -0.648% [at 8.39 µM, active compounds read high] | activity change, negative = inhibition [18] -12.5% [at 8.39 µM]

CCCCCCCCCCCC(=O)OCC(C)OC(=O)CCCCC(=O)O (stereo not drawn)
inactive: Potency [1] | Potency [2] | Potency [3] | Potency [4] | Potency [5] | Potency [6] | Potency [7] | Potency [8] | Potency [9] | Potency [10] | Potency [11] | Potency [13] | Potency [19] | Potency [14] | Potency [15] | Potency [16] | Potency [17] | Potency [18]

O=C(O)[C@H](O)[C@@H](O)[C@H](O[C@@H]1O[C@H](CO)[C@H](O)[C@H](O)[C@H]1O)[C@H](O)CO
inactive: Potency [1] | Potency [2] | Potency [3] | Potency [4] | Potency [5] | Potency [6] | Potency [7] | Potency [8] | Potency [9] | Potency [10] | Potency [11] | Potency [13] | Potency [20] | Potency [19] | Potency [14] | Potency [15] | Potency [17] | Potency [18]

S=c1nccc[nH]1
inactive: Potency [1] | Potency [2] | Potency [3] | Potency [4] | Potency [5] | Potency [6] | Potency [7] | Potency [8] | Potency [9] | Potency [10] | Potency [11] | Potency [13] | Potency [19] | Potency [14] | Potency [15] | Potency [17]

CC(=O)Oc1cc2c(s1)CCN(C(C(=O)C1CC1)c1ccccc1F)C2 (stereo not drawn)
inactive: Potency [1] | Potency [2] | Potency [3] | Potency [4] | Potency [5] | Potency [6] | Potency [7] | Potency [8] | Potency [9] | Potency [10] | Potency [11] | Potency [13] | Potency [20] | Potency [19] | Potency [14] | Potency [15] | Potency [16] | Potency [17]

Cc1c(C)c2c(c(C)c1OC(=O)c1cccnc1)CC[C@@](C)(CCC[C@H](C)CCC[C@H](C)CCCC(C)C)O2
inactive: Potency [1] | Potency [2] | Potency [3] | Potency [4] | Potency [5] | Potency [6] | Potency [7] | Potency [8] | Potency [9] | Potency [10] | Potency [11] | Potency [13] | Potency [20] | Potency [19] | Potency [14] | Potency [15] | Potency [17] | Potency [18]
